Screening results deposited in PubChem BioAssay by National Center for Advancing Translational Sciences (NCATS).
NIH3T3 tox = NIH 3T3 cell cytotoxicity; 94,000 tested, 4.3% active; Potency, µM (top dose mostly 96.7 µM), for inactives: top-dose activity change, negative = cytotoxicity, usual class: inhibitors; NIH 3T3 viability, CellTiter-Glo ATP luminescence, 48-72 h; also: nearly all actives have a fitted effect of over 55% in size
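Cytotoxicity is measured as loss of cellular ATP: NIH 3T3 cells (400/well) are exposed to compound for 48 or 72 hr at 37 °C, then CellTiter-Glo luminescence is imaged after 10 min at room temperature.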
Luciferase inh = inhibitors of firefly (Photinus pyralis) luciferase; P08659; purified P. pyralis luciferase, luminescence, biochemical; Potency, µM (doses to about 115 µM), actives largely listed as inhibitors; 76,000 tested, 2.5% active; AID 1347043; also: nearly all actives have a fitted effect of over 65% in size
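FLuc 10nM, D-luciferin 10uM, ATP 10uM, Mg acetate 10mM, Tris acetate pH 7.5, Tween/BSA; cpd qHTS; enzyme added last; CCD luminescence.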
hNpr1 antagonist = antagonists of human natriuretic peptide receptor Npr1 | 76,000 tested, 1.6% active | P16066 | HEK293 hNpr1 GloSensor cGMP, ANP-stimulated luminescence | Potency, µM (top dose mostly 46.3 µM), inactives show at the top dose activity change, negative = inhibition, hits mostly inhibitors; calls by dose curve; also: nearly all actives have a fitted effect of over 60% in size
Target sequence (P16066 whole entry, looked up): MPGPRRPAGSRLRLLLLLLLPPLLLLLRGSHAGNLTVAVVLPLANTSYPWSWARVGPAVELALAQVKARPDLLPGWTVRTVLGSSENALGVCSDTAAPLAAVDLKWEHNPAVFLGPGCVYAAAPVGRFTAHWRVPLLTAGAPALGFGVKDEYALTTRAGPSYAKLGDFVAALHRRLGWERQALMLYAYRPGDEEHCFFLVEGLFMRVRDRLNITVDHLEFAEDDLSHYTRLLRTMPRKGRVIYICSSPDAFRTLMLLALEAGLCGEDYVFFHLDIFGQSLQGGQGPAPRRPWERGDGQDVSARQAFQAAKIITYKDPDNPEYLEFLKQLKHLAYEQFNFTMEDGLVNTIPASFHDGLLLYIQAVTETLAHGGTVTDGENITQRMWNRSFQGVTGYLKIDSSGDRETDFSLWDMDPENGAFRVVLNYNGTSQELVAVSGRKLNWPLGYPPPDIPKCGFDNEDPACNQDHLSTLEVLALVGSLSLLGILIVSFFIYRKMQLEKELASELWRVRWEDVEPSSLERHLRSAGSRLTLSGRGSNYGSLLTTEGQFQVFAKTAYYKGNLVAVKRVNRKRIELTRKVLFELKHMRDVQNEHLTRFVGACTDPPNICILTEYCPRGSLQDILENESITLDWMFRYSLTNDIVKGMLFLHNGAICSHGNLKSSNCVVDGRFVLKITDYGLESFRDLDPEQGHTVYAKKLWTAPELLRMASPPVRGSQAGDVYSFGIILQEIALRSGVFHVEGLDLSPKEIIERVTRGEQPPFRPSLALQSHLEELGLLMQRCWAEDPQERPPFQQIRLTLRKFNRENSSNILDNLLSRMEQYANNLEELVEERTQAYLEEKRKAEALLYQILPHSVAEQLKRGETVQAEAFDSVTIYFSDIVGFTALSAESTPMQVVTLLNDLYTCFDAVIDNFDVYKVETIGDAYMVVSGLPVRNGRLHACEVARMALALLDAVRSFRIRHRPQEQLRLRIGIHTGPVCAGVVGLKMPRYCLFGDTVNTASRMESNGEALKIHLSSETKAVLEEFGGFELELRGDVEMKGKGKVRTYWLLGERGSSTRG
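HEK293 cells stably expressing human Npr1 and cGMP GloSensor pGS-40F, loaded 2 h with 2% GloSensor reagent, given compound 30 min at room temperature. Luminescence read before and 20 min after 0.1 nM hNppA.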
GPT2 inhibitor = GPT2 alanine aminotransferase inhibition; Q8TD30; Recombinant GPT2, coupled pyruvate oxidase/HRP Amplex Red fluorescence; Potency, µM (titrated, usually from 57.7 µM), for inactives: at the highest dose activity change, negative = inhibition, most hits filed as inhibitors; 100,000 tested, 0.25% active; also: nearly all actives have a fitted effect of over 60% in size
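Recombinant GPT2 (10ng/uL) with 250uM a-KG and 2mM L-alanine, 30 min at room temperature, in HEPES pH 7.5 buffer. Pyruvate detected by pyruvate oxidase/HRP/Amplex Red fluorescence after 30 min in the dark; AOA (50uM) as positive control.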
HEK293 tox = HEK 293 cell cytotoxicity; HEK 293 viability, ATP luminescence (CellTiter-Glo), 48-72 h; Potency, µM (titrated, usually from 115 µM), for the others: at the highest dose activity change, negative = cytotoxicity, usual class: inhibitors; 94,000 tested, 6.6% active; also: nearly all actives have a fitted effect of over 60% in size
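Viability of HEK 293 cells, plated at 250 cells/well, was judged by cellular ATP after compound treatment for 48 or 72 hr. Luminescence was imaged 10 min after CellTiter-Glo addition at room temperature.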
* marks the source's active call; other numbers are inactive results; i = inactive; ? = inconclusive; . = no result shown; ! = not active in a repeat; [ ] = dose if it differs, or a comment. Sampled rows, rich in hits. Any-hit rate of the full collection: about 10%. Unless noted, calls follow the shape of the dose curve; as a rule, active = well fitted curve in the direction sought with a large enough effect; inconclusive = small, poorly fitted or top-dose-only effect, or another doubt; inactive = no such curve, though single readings can be large; an effect the other way counts as inactive or inconclusive. % is scaled to controls: 0 for no effect and ±100 for the full control effect; potency is read from the fitted curve at half-maximal effect.

SMILES | NIH3T3 tox | Luciferase inh | hNpr1 antagonist | GPT2 inhibitor | HEK293 tox
COc1ccccc1Nc1ccnc(N2CCC(NC(=O)c3ccccc3OC)CC2)n1 | ? | . | . | i | ?
N#CC1(c2ccc(-c3cccc(CN4CCOCC4)c3)cc2)CCCC1 | ? | 35.5µM* | -8.2% | i | ?
Cn1ncc2c(C(=O)Nc3ccccc3F)cc(-c3ccc(C(F)(F)F)cc3)nc21 | 35.5µM* | . | . | . | ?
O=C(O)C1CCc2nnc(C3CCN(C(=O)c4ccc(F)cc4)CC3)n21 (stereo unspecified) | 4.5% | . | . | -9.9% | i
COc1cccc(-c2nc(-c3nnn4c3COC(c3ccc(Cl)cc3)C4)no2)c1 (stereo unspecified) | i | i | -13.1% | i | 1.7%
CC(=O)c1ccc(NC(=O)O[C@@H]2CO[C@H]3[C@@H]2OC[C@@H]3NC(=O)Nc2ccc(Oc3ccccc3)cc2)cc1 | ? | i | ? | 0.4% | 31.6µM*
O=C(C[C@@H]1O[C@H](CNCc2ccc(F)cc2)[C@@H](O)[C@H]1O)NCCN1CCOCC1 | ? | i | 1.7%[70.6 µM] | -0.4%[88.5 µM] | i
CCOc1ccc(C(=O)N[C@H]2C[C@@H]3OCC[C@H]23)cc1OCC | -19.4% | i | -3.4% | i | 2.5%
Cc1nc(-c2ccc(Cl)cc2)n(Cc2ccc(F)cc2F)c(=O)c1CCO | ? | i | 0.9% | 4.3% | 35.5µM*
O=C1COCC2(CN1Cc1ccccc1)CN(C(=O)c1ccc(F)c(Cl)c1)C2 | 89.1µM* | i | 1.9%[70.6 µM] | -3.0%[88.5 µM] | -5.2%[172 µM]
O=C(c1ccc2cc[nH]c2c1)N1CCC(N2C(=O)C(OCC3CC3)C23CCOCC3)CC1 (stereo unspecified) | -14.6% | i | 7.9% | i | ?
COc1ccc(C(=O)N2CCCC3(C2)NC(=O)N(Cc2ccc(Cl)cc2)C3=O)cc1 (stereo unspecified) | -19.9% | i | -13.1% | i | 50.1µM*
COC(=O)NC1CCN(Cc2cccc(-c3ccc(SC)cc3)c2)CC1 | 31.6µM* | . | . | . | ?
COc1cc(NC(=O)c2cnc(-c3ccc(F)cc3)nc2-c2ccncc2)cc(OC)c1 | ? | i | -19.6% | 3.7% | ?
Cn1cc(-c2ccc3c(n2)CN(Cc2ccccc2)C(=O)CO3)cn1 | 39.8µM* | i | -3.7%[70.6 µM] | 5.0%[88.5 µM] | ?
O=C(NCCc1ccccc1F)c1cc(-c2cccc(C(F)(F)F)c2)c2nncn2n1 | -34.6% | . | . | 1.7% | ?
CCc1nc2c(c(-c3ccc(Cl)cc3)n1)CN(Cc1ccsc1)CC2 | ? | i | -1.9% | i | ?
COc1ccc2[nH]c(C[C@@H]3C[C@@H](C(C)C)[C@H](CN(C)C)C=C3C)nc2n1 | 89.1µM* | i | -12.9%[70.6 µM] | 2.1%[88.5 µM] | ?
Cc1c(-c2cc(C(=O)N3CCC(=O)N(CC4CC4)C(C(C)C)C3)no2)cnn1C (stereo unspecified) | -24.6% | i | -1.3% | 4.5% | 1.5%
COc1ccc(-c2cc(C[C@@H]3CC[C@H](O)[C@@H](CN(Cc4ccccc4OC)Cc4ccccc4OC)O3)no2)cc1 | ? | ? | 10µM* | -6.5% | ?
COc1ccccc1C1CCCN1Cc1cn(CCC(N)=O)c2ccccc12 (stereo unspecified) | -22.0% | i | 4.0% | i | ?
Cc1cc(C)c(CNC(=O)c2cc(-c3ccccc3)cc3c2OCCN3C)c(=O)[nH]1 | ? | i | -13.6%[70.6 µM] | 4.5%[88.5 µM] | ?
CCOC(=O)C1(Cc2ccccc2C)CCCN(C(=O)c2csc(C)n2)C1 (stereo unspecified) | -0.3% | 39.8µM* | -2.4% | 2.5% | -16.6%
Clc1cccc(-c2cnc([C@@H]3COCCN3Cc3c[nH]c4ccccc34)[nH]2)c1 | ? | i | ? | -0.1%[88.5 µM] | ?
Cc1ccc(-n2cc(CN(C)C(C)C(=O)N(C)C)c(-c3cccc(C)c3)n2)cc1 (stereo unspecified) | ? | i | 6.8% | 4.9% | ?
SMILES | NIH3T3 tox | Luciferase inh | hNpr1 antagonist | GPT2 inhibitor | HEK293 tox
CCNC(=O)N1CC(C(=O)NCc2cccc(F)c2)CC(c2ccc(F)c(C)c2)C1 (stereo unspecified) | ? | i | -1.7% | 1.9% | ?
CC1(C)[C@H](Cc2cc(COc3ccccc3)on2)C[C@@H]1NC1CCOCC1 | ? | i | 4.4%[70.6 µM] | 4.8%[88.5 µM] | ?
O=C(Nc1ccc(F)c(Cl)c1)C1=NO[C@@H]2CN(CCc3ccccc3)C[C@H]12 | ? | i | -1.1%[70.6 µM] | -11.7%[88.5 µM] | 112µM*
c1ccc(-c2nc3ccncc3[nH]2)nc1 | ? | i | 8.2%[70.6 µM] | 0.5%[88.5 µM] | 44.7µM*!
Cc1ccccc1Oc1c(CCC(=O)N2CCSCC2)c(C)nn1-c1ccc(F)cc1 | ? | i | -24.9% | i | ?
CCCCc1cc(C[C@H]2CNCC[C@H]2CC(=O)NCc2ccccc2)no1 | ? | i | ? | 0.3%[88.5 µM] | 70.8µM*
Cc1nc2scc(CC(=O)NC(C)C)n2c(=O)c1-c1cc(C)n(-c2ccc(C(C)C)cc2)n1 | -14.1% | i | -1.6% | ? | -10.7%
O=c1cc(N2CCOCC2)oc2c(N3CCOCC3)nccc12 | 39.8µM* | i | 6.3%[70.6 µM] | i | ?
COc1cccc(CN2CC[C@H](c3nc4ccccc4s3)C2)c1 | ? | 25.1µM* | -29.7%[70.6 µM] | i | 100µM*
Cc1noc([C@@H]2CN(C(=O)c3cscn3)C[C@H]2C(N)=O)n1 | ? | i | -2.5% | -13.7% | -11.7%
COc1ccc(OC)c(NC(=O)c2cc(-c3ccc[nH]3)n[nH]2)c1 | 44.7µM* | ? | -8.5% | -6.4% | 39.8µM*
COc1cc(CNC2CCCCCCC2)ccc1OCC(O)CN1CCSCC1 (stereo unspecified) | 79.4µM* | i | -8.5% | i | ?
Cc1cc(C)cc(-c2ccc(CN3CCCC3C(=O)N3CCN(C)CC3)cc2)c1 (stereo unspecified) | ? | . | . | -3.2% | ?
Cc1cc(-c2nccc3c(=O)cc(N(C)C)oc23)ccn1 | ? | i | 1.0%[70.6 µM] | ? | -6.0%[230 µM]
Cc1ccc(C(=O)N2CC(N3C(=O)c4c(c(C)nn4-c4ccccc4)C3C3CC3)C2)cc1 (stereo unspecified) | -15.4% | . | . | . | -29.5%
COc1ccc(Nc2ccnc(N3CCC(N[S+](=O)([O-])c4ccc(C)cc4)CC3)n2)cc1 | 25.1µM* | . | . | i | 28.2µM*
O=C1c2c(nc(COc3ccc4c(c3)OCO4)n2Cc2ccccc2)NCCN1CCOc1ccccc1 | ? | i | -27.9% | -6.9% | 39.8µM*
